Legend:
Conditions in all cases: concentration: 1 μM, replicates: in singlicate; n = 1
ERK5 = tested on: T1, ERK5
T1 construct: gene MAPK7

ERK8 = tested on: T2, ERK8
T2 construct: gene MAPK15

ERN1 = tested on: ERN1
FAK = tested on: T3, FAK
T3 construct: gene PTK2

FER = tested on: FER
FES = tested on: FES
FGFR1 = tested on: FGFR1
FGFR2 = tested on: FGFR2
FGFR3 = tested on: FGFR3
FGFR4 = tested on: FGFR4
FGR = tested on: FGR
FLT1 = tested on: FLT1
FLT3-autoinhibited = tested on: FLT3-autoinhibited
FLT3 = tested on: FLT3
FLT4 = tested on: FLT4
FRK = tested on: FRK
FYN = tested on: FYN
GAK = tested on: GAK
GCN2(Kin.Dom.2,S808G) = tested on: T4, GCN2(Kin.Dom.2,S808G)
T4 construct: gene EIF2AK4

GRK1 = tested on: GRK1
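Note: KINOMEscan kinase panel screen.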

Structure (SMILES)	%Inh (ERK5)	%Inh (ERK8)	%Inh (ERN1)	%Inh (FAK)	%Inh (FER)	%Inh (FES)	%Inh (FGFR1)	%Inh (FGFR2)	%Inh (FGFR3)	%Inh (FGFR4)	%Inh (FGR)	%Inh (FLT1)	%Inh (FLT3-autoinhibited)	%Inh (FLT3)	%Inh (FLT4)	%Inh (FRK)	%Inh (FYN)	%Inh (GAK)	%Inh (GCN2(Kin.Dom.2,S808G))	%Inh (GRK1)
Cc1cccc(-c2nc(Nc3ccc4c(cnn4C)c3)c3ccccc3n2)n1 [GW876731]	1%	0%	29%	11%	9%	4%	0%	21%	4%	0%	0%	0%	0%	9%	0%	13%	9%	19%	12%	1%
Cc1ccc(Oc2ccc(Nc3ncnc4cc[nH]c34)cc2C)cn1	5%	0%	21%	8%	15%	23%	10%	0%	4%	11%	29%	92.5%	23%	3%	0%	12%	0%	10%	0%	9%
COc1ccc(-c2coc3ccc(-c4nnc(SCc5cccc(C#N)c5)o4)cc23)cc1	0%	14%	11%	0%	10%	7%	11%	13%	17%	17%	0%	0%	10%	13%	0%	0%	5%	12%	0%	9%
COc1ccc(-c2cc3c(C)nc(N)nc3n([C@H]3CC[C@H](OCCO)CC3)c2=O)cn1	12%	0%	0%	0%	13%	1%	7%	0%	0%	0%	14%	11%	0%	0%	0%	0%	0%	0%	0%	0%
Nc1ncnc2c1ncn2-c1cccc2ccccc12 [SKF-97184]	0%	9%	0%	0%	0%	0%	12%	0%	0%	0%	6%	0%	0%	0%	10%	0%	0%	0%	0%	31%
COc1cc2nccc(Nc3ccc(OCc4ccc(NC(C)=O)cc4)cc3)c2cc1OC.Cl [GW440135]	0%	25%	0%	0%	4%	8%	4%	47%	26%	0%	29%	83%	0%	73%	92.4%	7%	1%	7%	4%	22%
Cc1ccccc1COc1cc(-n2cnc3cc(Cl)ccc32)sc1C(N)=O [GW813349]	0%	9%	0%	5%	0%	2%	12%	3%	0%	0%	9%	5%	3%	8%	10%	0%	0%	1%	0%	13%
COc1cc2ncn(-c3cc(OCc4ccncc4Br)c(C(N)=O)s3)c2cc1OC [GW854278]	0%	0%	24%	0%	2%	0%	43%	16%	29%	7%	20%	0%	22%	26%	68%	8%	0%	58%	0%	0%
CCS(=O)c1ccc(-c2coc3ccc(-c4nnc(C)o4)cc23)cc1 (stereo not drawn)	0%	0%	16%	0%	11%	7%	9%	10%	7%	0%	0%	0%	0%	0%	0%	5%	0%	0%	0%	5%
